Source: the supplement of paper PMC10849652
Of roughly 8,800 targets only a part is listed; those with a hit were picked by preference. About 0.5% of all pairs of compound and target were hits. Unmarked numbers belong to inactive results.

Legend:
Experiment in all cases: log2 fold change, soluble protein after heating vs DMSO (PISA); higher = thermal stabilisation; K562 lysate, 10 uM; active = over 0.2 and 3.5 SD of the protein, either way, in both replicates (recomputed)
lapatinib = compound: CS(=O)(=O)CCNCc1ccc(-c2ccc3ncnc(Nc4ccc(OCc5cccc(F)c5)c(Cl)c4)c3c2)o1 [lapatinib]
Method in brief: (§1)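 K562 pellets were dounce-homogenised in PBS pH 7.4 with 1 mM MgCl2, and the crude extract at 1 mg/mL protein was treated with 10 μM compound for 30 min. Aliquots were heated for 3 min across 48°C-58°C, pooled, and brought to 0.5% NP-40 at 4°C; soluble protein was the supernatant after 21,000xg for 90 min. Soluble protein was quantified by TMTpro 16plex LC-MS/MS with channel sums equalised, and reported as log2 fold change in thermal stability against DMSO controls, with values from duplicates.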

pictilisib = compound: CS(=O)(=O)N1CCN(Cc2cc3nc(-c4cccc5[nH]ncc45)nc(N4CCOCC4)c3s2)CC1 [pictilisib]
Method in brief: as §1

crizotinib = compound: C[C@@H](Oc1cc(-c2cnn(C3CCNCC3)c2)cnc1N)c1c(Cl)ccc(F)c1Cl [crizotinib]
Method in brief: as §1

[1] = compound: C[C@H](C1=CC=C(C=C1)C(=O)NC2=C3C=CNC3=NC=C2)N
Method in brief: as §1

duvelisib = compound: C[C@H](Nc1ncnc2nc[nH]c12)c1cc2cccc(Cl)c2c(=O)n1-c1ccccc1 [duvelisib]
Method in brief: as §1

gandotinib = compound: Cc1cc(Nc2cc(CN3CCOCC3)c3nc(C)c(Cc4ccc(Cl)cc4F)n3n2)n[nH]1 [gandotinib]
Method in brief: as §1

tozasertib = compound: Cc1cc(Nc2cc(N3CCN(C)CC3)nc(Sc3ccc(NC(=O)C4CC4)cc3)n2)n[nH]1 [tozasertib]
Method in brief: as §1

doramapimod = compound: Cc1ccc(-n2nc(C(C)(C)C)cc2NC(=O)Nc2ccc(OCCN3CCOCC3)c3ccccc23)cc1 [doramapimod]
Method in brief: as §1

bafetinib = compound: Cc1ccc(NC(=O)c2ccc(CN3CC[C@H](N(C)C)C3)c(C(F)(F)F)c2)cc1Nc1nccc(-c2cncnc2)n1 [bafetinib]
Method in brief: as §1

[2] = compound: Cc1cccc(CC(=O)N2CCc3c2ccc(-c2cn(C)c4ncnc(N)c24)c3F)n1
Method in brief: as §1

Sequence of UniProt O00161 (O00161 whole entry, looked up): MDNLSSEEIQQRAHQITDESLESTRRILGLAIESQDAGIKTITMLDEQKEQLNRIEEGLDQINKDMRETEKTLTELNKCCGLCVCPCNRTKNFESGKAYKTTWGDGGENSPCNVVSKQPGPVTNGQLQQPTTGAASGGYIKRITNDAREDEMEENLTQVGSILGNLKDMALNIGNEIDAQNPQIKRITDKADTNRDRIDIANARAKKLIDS
Sequence of UniProt Q15796 (Q15796 whole entry, looked up): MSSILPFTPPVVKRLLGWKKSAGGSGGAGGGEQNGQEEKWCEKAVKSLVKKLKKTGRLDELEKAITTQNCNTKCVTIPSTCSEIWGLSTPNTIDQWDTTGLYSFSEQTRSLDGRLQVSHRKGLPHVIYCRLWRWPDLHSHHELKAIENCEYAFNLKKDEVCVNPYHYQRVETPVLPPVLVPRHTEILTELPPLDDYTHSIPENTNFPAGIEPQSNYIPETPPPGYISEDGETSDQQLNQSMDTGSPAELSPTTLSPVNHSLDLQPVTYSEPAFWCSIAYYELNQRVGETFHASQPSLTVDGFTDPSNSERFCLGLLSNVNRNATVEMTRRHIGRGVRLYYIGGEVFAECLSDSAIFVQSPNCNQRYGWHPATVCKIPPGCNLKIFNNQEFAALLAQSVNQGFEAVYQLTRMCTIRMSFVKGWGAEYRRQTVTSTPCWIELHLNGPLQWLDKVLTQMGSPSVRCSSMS
Sequence of UniProt P52630 (P52630 whole entry, looked up): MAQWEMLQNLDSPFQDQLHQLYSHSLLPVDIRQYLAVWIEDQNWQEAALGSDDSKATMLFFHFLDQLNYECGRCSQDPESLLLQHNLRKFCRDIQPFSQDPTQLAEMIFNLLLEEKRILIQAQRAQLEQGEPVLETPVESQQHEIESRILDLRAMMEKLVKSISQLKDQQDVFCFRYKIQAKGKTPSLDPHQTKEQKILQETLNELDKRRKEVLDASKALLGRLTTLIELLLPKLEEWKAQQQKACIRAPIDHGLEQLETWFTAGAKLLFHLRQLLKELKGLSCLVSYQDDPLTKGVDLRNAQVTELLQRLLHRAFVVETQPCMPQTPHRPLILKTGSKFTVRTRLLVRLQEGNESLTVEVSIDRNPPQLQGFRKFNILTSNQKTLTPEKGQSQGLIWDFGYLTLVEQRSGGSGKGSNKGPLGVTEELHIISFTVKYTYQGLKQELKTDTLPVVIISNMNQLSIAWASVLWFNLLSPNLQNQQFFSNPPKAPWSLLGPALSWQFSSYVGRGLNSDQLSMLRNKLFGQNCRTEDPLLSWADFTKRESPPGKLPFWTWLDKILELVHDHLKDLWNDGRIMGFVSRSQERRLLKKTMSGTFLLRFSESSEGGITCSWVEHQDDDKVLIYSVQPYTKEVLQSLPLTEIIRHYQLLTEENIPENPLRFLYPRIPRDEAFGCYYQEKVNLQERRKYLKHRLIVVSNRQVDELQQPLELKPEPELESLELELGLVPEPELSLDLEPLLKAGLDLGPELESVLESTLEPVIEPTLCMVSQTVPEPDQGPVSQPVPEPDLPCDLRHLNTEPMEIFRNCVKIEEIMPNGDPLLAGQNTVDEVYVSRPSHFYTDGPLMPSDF
Sequence of UniProt Q9C0B7 (Q9C0B7 whole entry, looked up): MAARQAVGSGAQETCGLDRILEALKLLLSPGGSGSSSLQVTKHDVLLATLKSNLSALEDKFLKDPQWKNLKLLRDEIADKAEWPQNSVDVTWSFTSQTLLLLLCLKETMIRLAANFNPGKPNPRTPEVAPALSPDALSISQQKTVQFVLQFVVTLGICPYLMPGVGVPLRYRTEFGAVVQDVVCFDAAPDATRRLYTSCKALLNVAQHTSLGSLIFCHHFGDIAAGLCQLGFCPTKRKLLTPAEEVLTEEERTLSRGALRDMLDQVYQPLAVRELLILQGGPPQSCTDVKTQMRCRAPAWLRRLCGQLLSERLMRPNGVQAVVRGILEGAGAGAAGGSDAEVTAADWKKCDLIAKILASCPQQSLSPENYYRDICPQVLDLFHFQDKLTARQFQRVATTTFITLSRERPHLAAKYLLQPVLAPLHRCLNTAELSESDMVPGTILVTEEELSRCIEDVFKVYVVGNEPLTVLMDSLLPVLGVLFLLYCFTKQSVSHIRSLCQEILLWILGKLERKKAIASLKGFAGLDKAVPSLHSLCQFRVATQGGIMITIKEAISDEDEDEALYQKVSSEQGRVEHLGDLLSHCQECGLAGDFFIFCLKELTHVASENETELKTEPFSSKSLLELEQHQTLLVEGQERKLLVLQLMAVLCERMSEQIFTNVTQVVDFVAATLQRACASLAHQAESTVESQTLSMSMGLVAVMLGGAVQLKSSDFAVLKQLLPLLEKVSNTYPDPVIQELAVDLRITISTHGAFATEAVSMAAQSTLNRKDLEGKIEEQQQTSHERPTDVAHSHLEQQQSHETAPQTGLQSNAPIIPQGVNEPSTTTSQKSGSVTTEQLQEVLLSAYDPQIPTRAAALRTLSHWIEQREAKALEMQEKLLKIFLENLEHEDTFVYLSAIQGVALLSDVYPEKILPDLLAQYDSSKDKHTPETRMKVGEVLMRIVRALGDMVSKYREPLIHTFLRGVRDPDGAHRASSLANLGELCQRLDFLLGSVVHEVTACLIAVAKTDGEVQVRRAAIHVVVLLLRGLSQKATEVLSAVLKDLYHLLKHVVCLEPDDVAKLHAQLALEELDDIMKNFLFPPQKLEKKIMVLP
Sequence of UniProt Q8NHG7 (Q8NHG7 whole entry, looked up): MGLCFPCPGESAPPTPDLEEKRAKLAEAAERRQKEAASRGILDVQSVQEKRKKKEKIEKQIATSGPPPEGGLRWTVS
Sequence of UniProt Q9NP77 (Q9NP77 whole entry, looked up): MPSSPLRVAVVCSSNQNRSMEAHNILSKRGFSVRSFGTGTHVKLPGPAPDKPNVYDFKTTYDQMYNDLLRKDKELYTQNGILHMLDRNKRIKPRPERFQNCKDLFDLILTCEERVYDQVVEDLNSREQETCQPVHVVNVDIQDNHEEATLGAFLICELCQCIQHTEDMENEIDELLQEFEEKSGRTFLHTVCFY
Sequence of UniProt Q15022 (Q15022 whole entry, looked up): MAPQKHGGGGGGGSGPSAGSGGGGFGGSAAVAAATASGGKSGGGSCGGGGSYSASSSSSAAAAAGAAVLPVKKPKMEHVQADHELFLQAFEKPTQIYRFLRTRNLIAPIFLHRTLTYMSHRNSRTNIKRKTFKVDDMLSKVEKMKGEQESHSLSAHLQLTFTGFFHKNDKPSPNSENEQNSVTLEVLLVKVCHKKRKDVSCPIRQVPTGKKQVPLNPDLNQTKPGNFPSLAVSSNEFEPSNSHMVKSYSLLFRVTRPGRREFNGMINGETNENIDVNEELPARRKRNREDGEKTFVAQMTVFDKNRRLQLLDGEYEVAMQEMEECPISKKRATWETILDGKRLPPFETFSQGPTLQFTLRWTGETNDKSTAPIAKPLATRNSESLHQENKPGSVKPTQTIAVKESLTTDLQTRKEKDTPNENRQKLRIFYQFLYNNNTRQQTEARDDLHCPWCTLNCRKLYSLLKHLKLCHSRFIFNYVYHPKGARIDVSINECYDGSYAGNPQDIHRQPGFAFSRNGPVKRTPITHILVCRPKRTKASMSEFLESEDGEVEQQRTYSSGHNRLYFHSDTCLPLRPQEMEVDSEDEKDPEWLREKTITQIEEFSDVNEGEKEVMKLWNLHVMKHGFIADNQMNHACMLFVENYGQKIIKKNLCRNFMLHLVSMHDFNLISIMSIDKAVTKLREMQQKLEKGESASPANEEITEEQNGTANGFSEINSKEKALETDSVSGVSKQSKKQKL
Sequence of UniProt Q96BD8 (Q96BD8 whole entry, looked up): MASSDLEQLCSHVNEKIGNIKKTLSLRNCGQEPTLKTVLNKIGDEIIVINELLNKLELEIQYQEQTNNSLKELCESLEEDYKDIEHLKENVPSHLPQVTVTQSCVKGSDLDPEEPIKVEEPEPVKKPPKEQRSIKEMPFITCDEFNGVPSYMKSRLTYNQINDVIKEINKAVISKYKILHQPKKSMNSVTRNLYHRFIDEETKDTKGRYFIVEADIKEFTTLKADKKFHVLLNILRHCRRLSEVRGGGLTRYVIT
Sequence of UniProt Q13242 (Q13242 whole entry, looked up): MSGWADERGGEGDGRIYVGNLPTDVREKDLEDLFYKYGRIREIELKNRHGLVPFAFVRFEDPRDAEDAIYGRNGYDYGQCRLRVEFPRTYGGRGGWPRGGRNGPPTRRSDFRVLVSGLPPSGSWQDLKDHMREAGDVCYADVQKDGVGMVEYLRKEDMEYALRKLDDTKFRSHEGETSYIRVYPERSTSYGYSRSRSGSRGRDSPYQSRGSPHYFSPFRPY
Sequence of UniProt Q16637 (Q16637 whole entry, looked up): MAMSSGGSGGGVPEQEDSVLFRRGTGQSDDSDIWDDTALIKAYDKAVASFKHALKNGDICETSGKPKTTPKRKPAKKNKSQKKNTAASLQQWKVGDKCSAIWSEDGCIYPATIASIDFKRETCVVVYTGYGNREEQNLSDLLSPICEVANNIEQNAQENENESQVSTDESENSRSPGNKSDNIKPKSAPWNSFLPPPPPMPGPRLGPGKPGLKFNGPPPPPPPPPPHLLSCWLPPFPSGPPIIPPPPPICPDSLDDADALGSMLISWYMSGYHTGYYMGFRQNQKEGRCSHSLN
Sequence of UniProt Q13043 (Q13043 whole entry, looked up): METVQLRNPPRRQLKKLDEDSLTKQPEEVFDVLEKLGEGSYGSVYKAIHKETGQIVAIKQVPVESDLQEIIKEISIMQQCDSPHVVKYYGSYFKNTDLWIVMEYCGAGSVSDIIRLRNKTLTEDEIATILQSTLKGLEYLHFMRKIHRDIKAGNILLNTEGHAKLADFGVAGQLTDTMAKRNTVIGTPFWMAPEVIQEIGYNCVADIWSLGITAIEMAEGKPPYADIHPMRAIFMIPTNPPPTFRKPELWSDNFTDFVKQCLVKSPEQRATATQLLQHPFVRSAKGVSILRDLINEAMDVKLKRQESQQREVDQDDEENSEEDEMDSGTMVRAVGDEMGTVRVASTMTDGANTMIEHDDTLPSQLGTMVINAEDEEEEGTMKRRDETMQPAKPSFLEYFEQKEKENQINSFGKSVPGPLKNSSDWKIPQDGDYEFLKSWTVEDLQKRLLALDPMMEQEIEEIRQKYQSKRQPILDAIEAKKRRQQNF

Target	log2 fold change (lapatinib)	log2 fold change (pictilisib)	log2 fold change (crizotinib)	log2 fold change [1]	log2 fold change (duvelisib)	log2 fold change (gandotinib)	log2 fold change (tozasertib)	log2 fold change (doramapimod)	log2 fold change (bafetinib)	log2 fold change [2]
STOML2 (UniProt Q9UJZ1)	0.013	-0.021	0.028	0.089	0.035	0.015	0.012	-0.032	0.033	-0.023
STK3 isoform 2 (UniProt Q13188)	-0.045	0.02	0.299	-0.029	-0.058	0.468 (active)	0.224	-0.035	0.001	0.122
SMAD2 (UniProt Q15796)	-0.006	-0.042	-0.055	-0.073	-0.066	-0.006	-0.027	-0.025	-0.005	0.06
STK39 (UniProt Q9UEW8)	0.011	-0.038	-0.063	-0.012	0.087	-0.044	0.021	0.032	-0.03	0.057
SRPK1 (UniProt Q96SB4)	-0.006	0.008	-0.089	0.1	0.025	0.17	-0.016	0.233	-0.028	-0.054
STK4 (UniProt Q13043)	-0.029	-0.025	0.382	-0.104	0.004	0.504 (active)	0.27	-0.027	-0.053	0.062
SSB (UniProt E7ERC4)	-0.151	-0.15	-0.103	1.41 (active)	0.141	-0.263	-0.028	0.032	-0.271	-0.121
SLC19A1 (UniProt P41440)	-0.055	0.005	-0.002	-0.203 (active)	-0.037	0.148	-0.021	0.004	-0.053	0.07
SRSF9 (UniProt Q13242)	0.014	0.046	0.006	-0.019	0.011	-0.003	0.019	0.085	-0.028	0.053
SYNE2 isoform 2 (UniProt Q8WXH0)	-0.082	-0.103	0.058	-0.93 (active)	0.073	0.296	-0.003	0.183	-0.194	0.397
SMN1 (UniProt Q16637)	0.086	0.035	-0.183	-0.031	0.021	-0.056	0.049	0.022	0.036	0.158
SUZ12 (UniProt Q15022)	0.015	0.043	-0.021	0.048	-0.016	0.027	0.006	0	-0.113	0.009
SMC3 (UniProt Q9UQE7)	0.007	0.006	0.011	0.037	-0.01	-0.013	0.001	-0.007	-0.021	-0.012
STAT2 (UniProt P52630)	0.005	-0.024	-0.146	0.008	0.004	-0.082	0.047	0.037	-0.078	0.093
SKA3 (UniProt Q8IX90)	0.009	-0.022	-0.029	-0.008	-0.022	-0.011	-0.008	0.002	0.027	0.034
SRSF7 (UniProt Q16629)	-0.061	0.075	0.084	-0.218 (active)	0.058	0	0.036	-0.01	0.05	0.194
SH3GL1 (UniProt Q99961)	0.013	0.005	-0.017	0.028	0.023	0.009	0.013	0.025	-0.001	-0.063
SKA1 (UniProt Q96BD8)	0.001	0.043	0.009	-0.032	0.042	0.001	0.086	0.037	-0.029	0.024
SHC1 isoform 6 (UniProt P29353)	0.019	-0.057	0.001	0.577 (active)	0.005	-0.106	0.005	0.065	-0.034	-0.175
TANGO6 (UniProt Q9C0B7)	-0.054	-0.002	-0.065	-0.102	0.005	0.037	-0.023	0.014	-0.064	0.115
SLC29A2 (UniProt Q14542)	-0.006	0.04	-0.068	-0.558 (active)	0.083	0.159	0.035	-0.023	0.045	0.146
SSU72 (UniProt Q9NP77)	-0.02	0.008	-0.042	-0.288 (active)	-0.004	0.134	-0.074	0.057	-0.052	0.166
TADA3 (UniProt O75528)	-0.005	0.009	0.017	-0.09	-0.002	0.143	0.066	0.006	-0.051	0.087
SLC39A11 (UniProt Q8N1S5)	-0.054	0.081	0.081	-0.097	-0.002	0.1	0.178	-0.139	0.022	0.013
SNAP23 (UniProt O00161)	0.005	-0.035	0.067	0.034	-0.004	0.007	0.005	0.002	0.059	-0.05
SSB (UniProt P05455)	-0.024	0.015	0.046	0.05	-0.01	-0.03	0.009	-0.032	0.017	-0.036
SORBS3 (UniProt O60504)	0.072	0.007	-0.002	0.006	-0.127	0.024	-0.012	-0.019	-0.032	0.025
SNRPF (UniProt P62306)	0.021	-0.029	-0.077	-0.237	0.076	0.21	-0.016	0.026	0.05	0.218
SVIP (UniProt Q8NHG7)	0.005	-0.03	-0.037	0.027	-0.013	0.01	0.037	0.021	-0.008	0.032
